Results filed as inconclusive are left out. A number with no mark means an inactive call. Calls of active or inactive are those of the source. Calls follow the shape of the dose curve; as a rule, active = well fitted inhibition curve with a large enough effect; inconclusive = small, poorly fitted or top-dose-only effect; inactive = flat fitted curve, though single readings scatter.
molecular target: Ubiquitin carboxyl-terminal hydrolase 1 (Homo sapiens) (UniProt O94782); experiment: Inhibitors of USP1/UAF1: Pilot qHTS (AID 504865); conditions: purified USP1/UAF1, Ub-rhodamine cleavage fluorescence; series mostly up to 54.9 µM; activity change, negative = inhibition: at the top concentration; also: nearly all actives have a fitted effect of over 35% in size;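 as to activity change, negative = inhibition: rhodamine fluorescence freed from ubiquitin-rhodamine substrate followed over time; top concentration of the series differs between compounds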
Sequence (O94782 whole entry, looked up): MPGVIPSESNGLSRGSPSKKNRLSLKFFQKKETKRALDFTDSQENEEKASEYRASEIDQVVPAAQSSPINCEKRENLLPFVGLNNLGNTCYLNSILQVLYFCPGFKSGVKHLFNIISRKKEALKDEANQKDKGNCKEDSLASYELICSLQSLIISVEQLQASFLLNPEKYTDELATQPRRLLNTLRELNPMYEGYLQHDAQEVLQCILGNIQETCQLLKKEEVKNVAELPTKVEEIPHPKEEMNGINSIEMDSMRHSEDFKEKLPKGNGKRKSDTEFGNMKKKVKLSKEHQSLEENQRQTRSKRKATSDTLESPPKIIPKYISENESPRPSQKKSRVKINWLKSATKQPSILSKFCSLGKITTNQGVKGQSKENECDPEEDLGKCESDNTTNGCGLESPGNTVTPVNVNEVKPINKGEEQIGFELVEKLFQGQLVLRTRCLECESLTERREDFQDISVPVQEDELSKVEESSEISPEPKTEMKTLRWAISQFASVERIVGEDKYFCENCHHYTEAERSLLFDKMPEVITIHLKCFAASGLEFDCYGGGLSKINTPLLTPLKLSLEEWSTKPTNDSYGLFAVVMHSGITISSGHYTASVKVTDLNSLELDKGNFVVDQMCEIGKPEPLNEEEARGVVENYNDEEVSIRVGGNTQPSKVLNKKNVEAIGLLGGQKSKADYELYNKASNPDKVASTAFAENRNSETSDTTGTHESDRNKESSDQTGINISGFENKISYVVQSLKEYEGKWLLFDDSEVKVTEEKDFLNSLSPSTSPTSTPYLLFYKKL
In short: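 Deubiquitinase activity followed as kinetic rhodamine fluorescence release from 150 nM Ub-Rho. 1 nM USP1/UAF1 with compound, after 15 min room-temperature preincubation, in HEPES pH 7.8 buffer containing TCEP, EDTA, BSA and Tween-20.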
% is scaled to controls: 0 for no effect and ±100 for the full control effect; potency is read from the fitted curve at half-maximal effect.

SMILES | activity change, negative = inhibition | Potency
N#Cc1cccc(-c2nc3cnc(N4CCOCC4)nc3n(C3CC3)c2=O)c1 | -5.13% | –
CCNc1ncc2nc(-c3cc(F)cc(F)c3)c(=O)n(C)c2n1 | -9.18% | –
CC(=O)NCCNc1ccnc(-c2ccccc2C(F)(F)F)n1 | -5.92% | –
CCNc1ncc2nc(-c3cc(F)cc(F)c3)c(=O)n(C[C@H]3CCCO3)c2n1 | -4.07% | –
COc1cccc(-c2cncnc2N(C)Cc2ccco2)c1 | -8.4% | –
COc1ccccc1-c1ccc2ncnc(NC3CCNCC3)c2c1 | -6.48% | –
O=c1cnc2cnc(N3CCOCC3)nc2n1C1CC1 | -8.02% | –
CCNc1ncc2nc(C)c(=O)n(-c3ccc(OC)cc3)c2n1 | -8.74% | –
CCNc1ncc2nc(C)c(=O)n(Cc3cccs3)c2n1 | -14.4% | –
Cn1c(=O)c(-c2cccs2)nc2cncnc21 | 3.36% | –
CN(C)c1ncc2ncc(=O)n(C3CC3)c2n1 | -1.55% | –
CCNc1ncc2nc(C)c(=O)n(Cc3ccc(F)cc3)c2n1 | -6.46% | –
COc1cccc(Nc2ncc3nc(C)c(=O)n(C)c3n2)c1 | -5.69% | –
Cc1cnc(CNc2ncncc2-c2cccc(C#N)c2)cn1 | -1.91% | –
Cc1nc2cnc(Nc3ccccc3)nc2n(C2CC2)c1=O | -3.89% | –
CCNc1ncc2nc(-c3cn(C)c4ccccc34)c(=O)n(-c3ccc(OC)cc3)c2n1 | -7.08% | –
CN(C)C(=O)c1ccc(-c2cncnc2N2CCNCC2)cc1 | -4.37% | –
Cc1noc(C)c1-c1ccc2ncnc(NC3CCNCC3)c2c1 | -4.92% | –

SMILES | activity change, negative = inhibition | Potency
CCNc1ncc2nc(C)c(=O)n(C)c2n1 | -14.3% | –
COc1ccc(CNc2ncncc2-c2cccnc2)c(OC)c1 | -6.3% | –
COc1ccc(-n2c(=O)cnc3cnc(N4CCOCC4)nc32)cc1 | -9.62% | –
Fc1ccc(Nc2ncncc2-c2ccoc2)cc1 | -15.3% | –
COc1cccc(Nc2ncc3nc(C)c(=O)n(CCc4ccccc4)c3n2)c1 | -8.07% | –
COc1ccc2[nH]cc(CCNc3ncncc3-c3c(C)noc3C)c2c1 | -12.1% | –
Cc1noc(C)c1-c1cc(Nc2ccccc2)ncn1 | -9.06% | –
COc1ccc(Oc2ncc3ncc(=O)n(C)c3n2)cc1 | -3.68% | –
CS(=O)(=O)Nc1cccc(-c2cncnc2Nc2ccc(F)cc2)c1 | -8.96% | –
c1ccc2c(NC3CCNCC3)nc(-c3ccoc3)nc2c1 | -21.5% | –
c1csc(CNc2cc(-c3ccoc3)ncn2)c1 | -6.79% | –
COc1ccc(CNc2cc(-c3ccoc3)ncn2)c(OC)c1 | -17.5% | –
O=c1cnc2cnc(Nc3ccccc3)nc2n1Cc1ccc(F)cc1 | -7.06% | –
Fc1ccc(Nc2ccnc(-c3ccoc3)n2)cc1 | -22.1% | –
COc1ccccc1-c1cc(NCc2ccccc2)ncn1 | – | 22.4 µM (active)
N#Cc1cccc(-c2cncnc2NCc2cccs2)c1 | -11.3% | –
CNc1cc(-c2c(C)noc2C)ncn1 | -7.97% | –
